MITF inh: human MITF inhibition, primary screen. O75030. AlphaScreen MITF homodimerization, bead proximity signal. inhibition, % at 2.6 µM. 0.91% of 650,000 active. AID 1259374; in the data active = inhibition above about 50%;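 also: 0% = vehicle wells with protein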
TEAD-YAP inh: TEAD-YAP interaction inhibition; 1.4% of 640,000 active; inhibition, % at 9.12 µM; HEK-TIYL cells, TEAD-Gal4/YAP UAS-luciferase luminescence; AID 1259422; in the data active = inhibition above about 32%;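 also: 0% = median of test compound wells and 100% = reference inhibitor wells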
FBW7 act: activators of human E3 ligase FBW7; Q969H0; AlphaScreen FBW7–phospho-cyclin E peptide binding, activator screen; normalized activity (activation), % at 26.1 µM; 0.13% of 650,000 active; AID 1259310; in the data active = normalized activity above about 1.9%;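 also: purified mutant Fbw7 with reduced substrate affinity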
Target sequence (Q969H0 whole entry, looked up): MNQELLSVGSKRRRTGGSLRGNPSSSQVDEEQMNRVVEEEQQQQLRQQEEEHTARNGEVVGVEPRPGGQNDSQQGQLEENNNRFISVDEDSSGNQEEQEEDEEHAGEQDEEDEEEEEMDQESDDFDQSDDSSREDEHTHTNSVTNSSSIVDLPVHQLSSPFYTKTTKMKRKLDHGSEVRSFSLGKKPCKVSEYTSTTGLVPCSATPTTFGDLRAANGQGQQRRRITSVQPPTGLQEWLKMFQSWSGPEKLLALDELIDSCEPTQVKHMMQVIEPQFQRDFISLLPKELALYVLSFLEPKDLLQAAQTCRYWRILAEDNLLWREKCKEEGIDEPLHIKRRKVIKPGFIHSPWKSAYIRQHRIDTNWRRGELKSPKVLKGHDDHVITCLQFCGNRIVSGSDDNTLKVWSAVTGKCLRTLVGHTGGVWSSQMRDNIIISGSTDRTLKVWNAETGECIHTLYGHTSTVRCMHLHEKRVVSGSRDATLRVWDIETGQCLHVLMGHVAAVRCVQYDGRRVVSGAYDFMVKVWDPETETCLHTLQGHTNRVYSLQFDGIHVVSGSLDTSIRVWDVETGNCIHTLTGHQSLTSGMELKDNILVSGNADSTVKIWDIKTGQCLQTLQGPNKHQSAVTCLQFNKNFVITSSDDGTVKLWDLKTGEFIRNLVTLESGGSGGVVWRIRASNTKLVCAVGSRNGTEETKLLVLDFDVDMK
GPR151 activ: activates the human receptor GPR151; AID 1508602; 1% of 650,000 active; activation, % at 11.2 µM; PathHunter beta-arrestin GPR151 cells, luminescence; in the data active = activation above about 4.9%;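 also: 0% = median of compound wells and 100% = cells with positive control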
GPR151 conf act: human GPR151 activation, confirmation screen. 6,700 tested, under 10 active. GPR151 PathHunter beta-arrestin cells, luminescence, 90 min; % of EA-reagent control over plate median. activation, % at 11.2 µM. shares compounds with GPR151 activ;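 active = mean percent activation across replicates above the confirmation screen cutoff of 4.91%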
GPR119 counter: GPR119 activation, counter-screen for GPR151 activators; shares compounds with GPR151 activ; GPR119 PathHunter beta-arrestin cells, luminescence, 90 min; 0 = compound-well median, 100 = enzyme-acceptor control; activation, % at 11.2 µM; 0.3% of 6,700 active; AID 1508611;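 active = mean percent activation in the counterscreen above 29.09%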;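 also: counterscreen on off-target GPR119 to flag nonselective hits from the GPR151 activator screen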
Active calls of the source: *; . = no result given; ! = not confirmed by another sample. Sampled rows, rich in hits. Any-hit rate of the full collection: about 3.5%.

SMILES	MITF inh	TEAD-YAP inh	FBW7 act	GPR151 activ	GPR151 conf act	GPR119 counter
O=C(CC1C(=O)NCCN1C1Cc2ccccc2C1)NCCCc1ccccc1 (stereo unspecified)	1	-1	0	-1	.	.
CSc1ccccc1NC(=O)N1CCCC(N(C)CCc2ccccn2)C1 (stereo unspecified)	-3	-4	0	5.2*	-1	-14
COc1cc(OC)cc(C(=O)Nc2sc3c(c2C#N)CCN(C(C)=O)C3)c1	9	61*	0	7.3*	1	4
Cc1cccc(Cl)c1OCCCCn1ccnc1	1	1	0	-1	.	.
CCNC(=O)C(=O)N/N=C/c1ccccc1	-3	-2	0	8.2*	0	-4
Cc1ccc(S(=O)(=O)Nc2ccccc2C(=O)NCCc2ccccc2)cc1[N+](=O)[O-]	-1	-19	0	1	.	.
CC(C)N(C)Cc1nnnn1CC(=O)N1CCN(c2ccccc2O)CC1	-12	6	0	5.0*	1	-1
COc1ccccc1NC(=O)c1cc2ccccc2oc1=Nc1ccc(Cl)cc1Cl	-2	-19	0	9.2*	0	9
Cc1ccc2[nH]c3nc4ccccc4nc3c2c1	-12	-13	0	-5	.	.
CCN(CC)c1ccc(Nc2nc(-c3ccc(Cl)cc3)cs2)cc1	-1	-25	0	-1	.	.
Nc1ccc2nc(SCC(=O)c3ccc(Cl)cc3)sc2c1	14	-4	0	6.6*	0	-2
CCOCCOC(=O)C1=C(C)NC2=C(C(=O)CCC2)C1c1ccc(F)c(F)c1 (stereo unspecified)	6	7	0	12*!	1	17
C=C(C)C(=O)OC[C@@H]1CN2[C@@H](CC[C@@H](C)[C@@H]2c2ccc(Br)cc2)C(=O)O1	23	.	0	-1	.	.
CN(CCO)c1ccc(/C=N/NC(=O)c2cc3c(s2)CCCC3)cc1	-4	-9	0	6.2*	0	-6
O=C(NC1CCCCC1)c1ccc2c(c1)OCO2	-1	-18	0	0	.	.
COC(=O)c1ccccc1NC(=O)CCSCCC(=O)Nc1ccccc1C(=O)OC	-4	1	0	6.3*	-1	-7
Cc1cnc(Nc2nccc3ccccc23)nc1Nc1ccc(N2CCOCC2)cc1	3	50*	0	6.0*	0	-3
Cc1ccc(S(=O)(=O)Nc2ccccc2C(=O)Nc2ccc(C(=O)O)cc2)cc1	-4	-10	0	1	.	.
Cc1cc(-c2nc3cc(Cl)ccc3c(=O)o2)ccc1[N+](=O)[O-]	-4	-4	0	6.3*	0	3
CC(=O)N1CCN(Cc2nc3cc(NC(=O)c4ccc(Cl)cc4)ccc3n2C)CC1	0	-5	0	5.4*	0	1
COc1ccc(CN2CCOc3ccc(CN4C[C@@H](C)O[C@@H](C)C4)cc3C2)cc1OC	12	9	-1	2	.	.
COc1ccc(NC(=S)N2CCC(N(C)C(C)C)CC2)cc1	-3	-9	0	5.9*	-1	-14
COC1COC(=O)C/C=C/[C@@H](C)COC(=O)[C@@H]2CCCN2C(=O)C/C=C/[C@H]1C (stereo partly specified)	16	.	0	-1	.	.
Cn1c(SCC(N)=O)nnc1-c1cccc([N+](=O)[O-])c1	-10	-8	0	-1	.	.
O=C(CSc1ccc2nnc(-c3cccs3)n2n1)NCc1ccccc1	10	-2	0	0	.	.
SMILES	MITF inh	TEAD-YAP inh	FBW7 act	GPR151 activ	GPR151 conf act	GPR119 counter
O=C1c2ccc(S(=O)(=O)c3ccc4c(c3)C(=O)N(c3c[nH]c(=O)[nH]c3=O)C4=O)cc2C(=O)N1c1c[nH]c(=O)[nH]c1=O	10	0	0	0	.	.
Cc1ccc(C(=O)Nc2ccc(F)c([N+](=O)[O-])c2)o1	17	3	0	5.4*	0	-7
COc1ccc(/C=C2\C=C(c3ccccc3)N(c3ccccc3Br)C2=O)cc1	10	24	0	-1	.	.
CC(=O)c1cccc(NC(=O)N2CCCC2C(=O)Nc2cccc(C)c2)c1 (stereo unspecified)	-3	-6	0	15*	0	14
CCOc1ccc(NC(=O)C(=O)NCCc2ccc(OC)cc2)cc1	15	1	0	-1	.	.
Cc1ccc(C(=O)Nc2ccc(NC(=O)c3ccccc3N)cc2)cc1	-1	-8	1	5.3*	1	12
Cc1cccc2sc(NC(=O)/C=C\C(=O)O)nc12	14	6	0	6.8*	0	16
Cc1cccc(CNC(=O)C2CC23CCN(C(=O)c2cnn(-c4ccccc4)c2)CC3)n1 (stereo unspecified)	-1	3	0	2	.	.
CC(C)CC(c1nnnn1C1CCCCC1)N1CCN(C(=O)c2ccco2)CC1 (stereo unspecified)	-3	1	0	-1	.	.
CNC(=O)c1ccc(-c2cccc(O)c2)nc1NCC1CC1	-8	23	0	0	.	.
O=C(NCc1cccc(C(F)(F)F)c1)c1cccc(Nc2nccc3ccccc23)n1	2	2	0	5.5*	0	6
N#C/C(=C\c1ccc(-c2cc(Cl)ccc2Cl)o1)C(=O)Nc1cccc2ncccc12	-1	.	.	5.7*	0	8
Cc1ccc(N2C(=O)CSC23C(=O)Nc2ccccc23)cc1Br (stereo unspecified)	-3	5	-1	5.0*	0	2
CCOC(=O)c1c(NC(=O)CN(C)C)sc2c1CC(C)(C)NC2(C)C	40	10	0	2	.	.
CCCCC(CC)Cn1c(=S)[nH]c2ncccc2c1=O (stereo unspecified)	-8	-5	0	1	.	.
CCOc1ccccc1N(CC(=O)NC(C)(C)CC)C(=O)CCC(=O)Nc1ccccn1	11	10	0	1	.	.
CCN(CC)Cc1c(C(=O)N/N=C(\C)c2ccccc2)nnn1-c1nonc1N	9	4	0	1	.	.
Nc1nc(NCc2cccc(C(F)(F)F)c2)cc(Nc2ccncc2)n1	-12	9	0	4.9*	0	-1
Cc1nc(Cl)c2c3c(sc2n1)CCC3	-1	0	0	1	.	.
COc1ccc2oc(C)c(C(=O)Nc3cccc(Cl)c3)c2c1	-1	14	0	3	.	.
O=C(Nc1ccc(F)cc1F)C1CCCN(c2ncnc3c2nc2n3CCCCC2)C1 (stereo unspecified)	0	6	0	2	.	.
CC(C)[C@@H](CO)Nc1ccnc2c(-c3ccoc3)cnn12	-3	-3	0	0	.	.
Cc1ccc(N=C(NN)c2ccc3ccccc3n2)c(C)c1	5	0	0	2	.	.
CCOC(=O)N1CCN(c2c(NC3CCCCC3)c(=O)c2=O)CC1	10	1	0	0	.	.
Cc1cccc(N2C(=O)NC(=O)/C(=C\c3ccc(N(C)C)c([N+](=O)[O-])c3)C2=O)c1	0	-11	0	5.6*	-1	-5
